# Results as given in PMC7862700, “An all-to-all approach to the identification of sequence-specific readers for epigenetic DNA modifications on cytosine”.
# What was measured:
# Assay in all cases: DAPPL (digital affinity profiling via proximity ligation, sequencing); 10 mM Tris-HCl pH 7.5, 50 mM NaCl, 1 mM DTT, 4% glycerol, room temperature, 30 min; GST-TFs on glutathione beads, 16-mer random dsDNA library, 0.1% formaldehyde crosslink after washing; high values mean tight binding
# FLI1 = molecular target: T1, FLI1 (Homo sapiens, UniProt Q01543 1-452); conditions: protein: recombinant; tags: N-terminal GST; dsDNA, one strand shown
# T1 sequence: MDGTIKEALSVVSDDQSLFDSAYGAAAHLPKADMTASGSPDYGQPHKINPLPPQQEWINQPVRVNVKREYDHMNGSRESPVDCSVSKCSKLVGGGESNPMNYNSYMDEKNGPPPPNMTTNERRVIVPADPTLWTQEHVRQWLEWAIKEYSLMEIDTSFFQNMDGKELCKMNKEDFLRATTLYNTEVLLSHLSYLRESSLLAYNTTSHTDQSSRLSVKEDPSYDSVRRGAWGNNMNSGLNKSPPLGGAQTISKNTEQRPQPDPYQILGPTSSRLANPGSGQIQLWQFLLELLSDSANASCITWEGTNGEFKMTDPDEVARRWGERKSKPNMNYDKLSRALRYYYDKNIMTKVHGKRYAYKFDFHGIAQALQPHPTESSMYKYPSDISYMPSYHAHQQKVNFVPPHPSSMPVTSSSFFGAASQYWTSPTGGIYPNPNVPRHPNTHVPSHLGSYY
# Procedure, shortened: (§1)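 Each value of binding signal is a hexamer's read frequency for a factor divided by the same hexamer's frequency in the tag-only sample. Barcoded, bead-captured GST fusions of human transcription factors made in yeast were pooled with that sample and incubated with 200 nmole of a random double-stranded 16-mer DNA library in Tris/NaCl/DTT/glycerol buffer at room temperature for 30 min. Washing, 0.1% formaldehyde crosslinking, proximity ligation, PCR and Illumina NextSeq500 sequencing followed.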
# ELK1 = molecular target: T2, ELK1 (Homo sapiens, UniProt P19419 1-428); conditions: protein: recombinant; tags: N-terminal GST; dsDNA, one strand shown
# T2 sequence: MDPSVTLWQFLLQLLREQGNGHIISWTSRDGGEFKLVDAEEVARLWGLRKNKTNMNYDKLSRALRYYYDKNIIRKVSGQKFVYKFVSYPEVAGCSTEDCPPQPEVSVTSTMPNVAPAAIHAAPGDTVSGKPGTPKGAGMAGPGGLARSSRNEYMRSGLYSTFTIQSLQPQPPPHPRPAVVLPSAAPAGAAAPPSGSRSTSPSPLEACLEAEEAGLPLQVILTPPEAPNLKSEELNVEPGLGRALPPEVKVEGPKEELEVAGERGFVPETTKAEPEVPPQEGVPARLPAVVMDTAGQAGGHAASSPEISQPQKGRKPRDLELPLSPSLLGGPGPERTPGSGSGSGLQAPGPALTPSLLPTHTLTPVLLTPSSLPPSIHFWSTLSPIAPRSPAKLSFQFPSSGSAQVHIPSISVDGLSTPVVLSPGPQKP
# Procedure, shortened: as §1
# GABPA = molecular target: T3, GABPA (Homo sapiens, UniProt Q06546 1-454); conditions: protein: recombinant; tags: N-terminal GST; dsDNA, one strand shown
# T3 sequence: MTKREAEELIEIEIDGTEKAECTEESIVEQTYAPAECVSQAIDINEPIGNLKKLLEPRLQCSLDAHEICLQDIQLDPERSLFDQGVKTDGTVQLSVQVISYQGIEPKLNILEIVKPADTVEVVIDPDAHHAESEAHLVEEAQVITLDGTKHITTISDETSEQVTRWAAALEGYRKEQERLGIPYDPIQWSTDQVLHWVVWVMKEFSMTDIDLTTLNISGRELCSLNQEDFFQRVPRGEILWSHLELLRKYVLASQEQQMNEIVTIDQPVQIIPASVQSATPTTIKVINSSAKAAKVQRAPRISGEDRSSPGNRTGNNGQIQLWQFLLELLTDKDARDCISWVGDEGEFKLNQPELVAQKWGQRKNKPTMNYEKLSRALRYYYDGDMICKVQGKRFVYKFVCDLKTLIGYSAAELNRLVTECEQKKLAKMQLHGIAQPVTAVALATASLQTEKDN
# Procedure, shortened: as §1
# ERG = molecular target: T4, ERG (Homo sapiens, UniProt P11308 1-479); conditions: protein: recombinant; tags: N-terminal GST; dsDNA, one strand shown
# T4 sequence: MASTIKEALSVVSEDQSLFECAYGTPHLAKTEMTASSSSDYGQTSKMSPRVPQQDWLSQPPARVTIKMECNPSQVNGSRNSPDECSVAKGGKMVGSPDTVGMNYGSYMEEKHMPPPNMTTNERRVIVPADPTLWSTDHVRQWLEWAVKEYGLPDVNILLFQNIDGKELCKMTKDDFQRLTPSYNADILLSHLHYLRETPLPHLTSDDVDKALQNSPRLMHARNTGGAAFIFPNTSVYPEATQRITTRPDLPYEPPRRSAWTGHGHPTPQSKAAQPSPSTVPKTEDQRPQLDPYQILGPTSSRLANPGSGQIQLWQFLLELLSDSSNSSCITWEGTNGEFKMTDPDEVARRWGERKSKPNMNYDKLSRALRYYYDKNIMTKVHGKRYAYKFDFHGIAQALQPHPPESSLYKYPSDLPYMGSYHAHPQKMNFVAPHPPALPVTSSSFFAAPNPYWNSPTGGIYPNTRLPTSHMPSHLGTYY
# Procedure, shortened: as §1
# ELF1 = ELF1 (Homo sapiens, UniProt P32519 1-619); conditions: protein: recombinant; tags: N-terminal GST; dsDNA, one strand shown
# Procedure, shortened: as §1
# EHF = molecular target: T5, EHF (Homo sapiens, UniProt Q9NZC4 1-300); conditions: protein: recombinant; tags: N-terminal GST; dsDNA, one strand shown
# T5 sequence: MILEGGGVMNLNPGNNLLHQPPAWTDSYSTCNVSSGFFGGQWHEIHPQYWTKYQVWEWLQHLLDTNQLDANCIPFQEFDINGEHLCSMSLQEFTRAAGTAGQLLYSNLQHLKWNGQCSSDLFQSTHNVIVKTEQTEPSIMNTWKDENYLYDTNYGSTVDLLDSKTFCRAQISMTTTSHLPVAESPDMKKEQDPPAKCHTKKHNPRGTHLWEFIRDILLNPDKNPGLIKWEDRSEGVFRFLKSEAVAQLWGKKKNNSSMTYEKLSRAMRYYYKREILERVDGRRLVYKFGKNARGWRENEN
# Procedure, shortened: as §1
# SPI1 = SPI1 (Homo sapiens, UniProt P17947 1-270); conditions: protein: recombinant; tags: N-terminal GST; dsDNA, one strand shown
# Procedure, shortened: as §1
# SPIB = SPIB (Homo sapiens, UniProt Q01892 1-262); conditions: protein: recombinant; tags: N-terminal GST; dsDNA, one strand shown
# Procedure, shortened: as §1
# ELK3 = molecular target: T6, ELK3 (Homo sapiens, UniProt P41970 1-407); conditions: protein: recombinant; tags: N-terminal GST; dsDNA, one strand shown
# T6 sequence: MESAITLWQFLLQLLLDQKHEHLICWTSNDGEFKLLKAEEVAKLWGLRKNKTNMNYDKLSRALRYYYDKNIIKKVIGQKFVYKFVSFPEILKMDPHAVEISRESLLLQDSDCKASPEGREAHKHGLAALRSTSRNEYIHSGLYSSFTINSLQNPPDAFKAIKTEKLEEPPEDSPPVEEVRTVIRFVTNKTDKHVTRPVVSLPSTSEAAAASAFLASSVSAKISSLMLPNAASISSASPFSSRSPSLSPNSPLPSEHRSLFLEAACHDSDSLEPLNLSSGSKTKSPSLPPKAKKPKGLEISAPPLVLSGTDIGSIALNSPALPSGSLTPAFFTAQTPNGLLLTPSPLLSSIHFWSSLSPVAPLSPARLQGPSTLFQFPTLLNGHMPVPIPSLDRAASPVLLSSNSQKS
# Procedure, shortened: as §1
# FEV = molecular target: T7, FEV (Homo sapiens, UniProt Q99581 1-238); conditions: protein: recombinant; tags: N-terminal GST; dsDNA, one strand shown
# T7 sequence: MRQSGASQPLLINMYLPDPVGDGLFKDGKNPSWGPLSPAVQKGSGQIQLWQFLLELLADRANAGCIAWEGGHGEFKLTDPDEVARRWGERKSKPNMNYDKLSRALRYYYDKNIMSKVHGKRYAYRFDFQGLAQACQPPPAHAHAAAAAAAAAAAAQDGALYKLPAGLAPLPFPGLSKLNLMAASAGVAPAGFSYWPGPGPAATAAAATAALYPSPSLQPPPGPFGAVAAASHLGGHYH
# Procedure, shortened: as §1
# ETV5 = ETV5 (Homo sapiens, UniProt P41161 1-510); conditions: protein: recombinant; tags: N-terminal GST; dsDNA, one strand shown
# Procedure, shortened: as §1
# HSF1 = HSF1 (Homo sapiens, UniProt Q00613 1-529); conditions: protein: recombinant; tags: N-terminal GST; chain copies: 3; dsDNA, one strand shown
# Procedure, shortened: as §1
# SPIC = molecular target: T8, SPIC (Homo sapiens, UniProt Q8N5J4 1-248); conditions: protein: recombinant; tags: N-terminal GST; dsDNA, one strand shown
# T8 sequence: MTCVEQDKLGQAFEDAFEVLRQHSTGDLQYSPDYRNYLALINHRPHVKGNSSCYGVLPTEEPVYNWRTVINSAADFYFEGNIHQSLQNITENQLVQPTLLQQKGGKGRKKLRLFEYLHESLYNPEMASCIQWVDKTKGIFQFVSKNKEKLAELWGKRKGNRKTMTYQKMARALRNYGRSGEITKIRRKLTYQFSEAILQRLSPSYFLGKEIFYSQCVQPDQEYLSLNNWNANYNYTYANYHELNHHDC
# Procedure, shortened: as §1
# ELF4 = ELF4 (Homo sapiens, UniProt Q99607 1-663); conditions: protein: recombinant; tags: N-terminal GST; dsDNA, one strand shown
# Procedure, shortened: as §1
# ELK4 = molecular target: T9, ELK4 (Homo sapiens, UniProt P28324-2 1-405); conditions: protein: recombinant; tags: N-terminal GST; dsDNA, one strand shown
# T9 sequence: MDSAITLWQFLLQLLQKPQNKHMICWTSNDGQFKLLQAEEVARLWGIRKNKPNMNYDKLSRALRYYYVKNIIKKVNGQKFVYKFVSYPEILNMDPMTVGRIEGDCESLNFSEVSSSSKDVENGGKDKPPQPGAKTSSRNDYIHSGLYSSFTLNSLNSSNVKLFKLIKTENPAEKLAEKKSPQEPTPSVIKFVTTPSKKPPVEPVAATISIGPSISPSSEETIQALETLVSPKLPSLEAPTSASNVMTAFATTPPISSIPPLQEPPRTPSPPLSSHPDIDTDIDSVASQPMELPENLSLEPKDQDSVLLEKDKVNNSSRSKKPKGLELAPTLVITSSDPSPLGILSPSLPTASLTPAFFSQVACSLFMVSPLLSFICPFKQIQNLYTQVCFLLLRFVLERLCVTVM
# Procedure, shortened: as §1
# ETV2 = molecular target: T10, ETV2 (Homo sapiens, UniProt O00321 1-342); conditions: protein: recombinant; tags: N-terminal GST; dsDNA, one strand shown
# T10 sequence: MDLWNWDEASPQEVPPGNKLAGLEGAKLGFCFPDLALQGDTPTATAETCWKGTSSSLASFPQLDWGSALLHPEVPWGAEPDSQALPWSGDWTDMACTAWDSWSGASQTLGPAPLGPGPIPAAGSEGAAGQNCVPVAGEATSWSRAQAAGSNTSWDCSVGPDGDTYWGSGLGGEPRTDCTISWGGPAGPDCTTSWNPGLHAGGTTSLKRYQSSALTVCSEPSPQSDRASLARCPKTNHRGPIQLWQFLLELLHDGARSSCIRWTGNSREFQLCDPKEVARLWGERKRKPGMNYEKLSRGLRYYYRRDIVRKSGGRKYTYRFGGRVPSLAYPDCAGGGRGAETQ
# Procedure, shortened: as §1
# ELF3 = molecular target: T11, ELF3 (Homo sapiens, UniProt P78545 1-371); conditions: protein: recombinant; tags: N-terminal GST; dsDNA, one strand shown
# T11 sequence: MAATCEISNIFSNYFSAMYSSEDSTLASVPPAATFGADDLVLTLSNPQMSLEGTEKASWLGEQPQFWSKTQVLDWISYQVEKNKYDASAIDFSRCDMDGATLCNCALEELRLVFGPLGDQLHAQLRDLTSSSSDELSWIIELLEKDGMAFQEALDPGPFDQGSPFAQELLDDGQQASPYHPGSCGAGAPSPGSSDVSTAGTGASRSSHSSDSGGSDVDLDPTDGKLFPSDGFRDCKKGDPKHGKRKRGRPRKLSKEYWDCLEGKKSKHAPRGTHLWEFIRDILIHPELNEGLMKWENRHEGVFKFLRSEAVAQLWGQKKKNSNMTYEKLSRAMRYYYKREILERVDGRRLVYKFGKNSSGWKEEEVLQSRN
# Procedure, shortened: as §1
# CRX = CRX (Homo sapiens, UniProt O43186 1-299); conditions: protein: recombinant; tags: N-terminal GST; dsDNA, one strand shown
# Procedure, shortened: as §1
# ETV1 = ETV1 (Homo sapiens, UniProt P50549 1-477); conditions: protein: recombinant; tags: N-terminal GST; dsDNA, one strand shown
# Procedure, shortened: as §1
# ELF4, sequence (Q99607 whole entry): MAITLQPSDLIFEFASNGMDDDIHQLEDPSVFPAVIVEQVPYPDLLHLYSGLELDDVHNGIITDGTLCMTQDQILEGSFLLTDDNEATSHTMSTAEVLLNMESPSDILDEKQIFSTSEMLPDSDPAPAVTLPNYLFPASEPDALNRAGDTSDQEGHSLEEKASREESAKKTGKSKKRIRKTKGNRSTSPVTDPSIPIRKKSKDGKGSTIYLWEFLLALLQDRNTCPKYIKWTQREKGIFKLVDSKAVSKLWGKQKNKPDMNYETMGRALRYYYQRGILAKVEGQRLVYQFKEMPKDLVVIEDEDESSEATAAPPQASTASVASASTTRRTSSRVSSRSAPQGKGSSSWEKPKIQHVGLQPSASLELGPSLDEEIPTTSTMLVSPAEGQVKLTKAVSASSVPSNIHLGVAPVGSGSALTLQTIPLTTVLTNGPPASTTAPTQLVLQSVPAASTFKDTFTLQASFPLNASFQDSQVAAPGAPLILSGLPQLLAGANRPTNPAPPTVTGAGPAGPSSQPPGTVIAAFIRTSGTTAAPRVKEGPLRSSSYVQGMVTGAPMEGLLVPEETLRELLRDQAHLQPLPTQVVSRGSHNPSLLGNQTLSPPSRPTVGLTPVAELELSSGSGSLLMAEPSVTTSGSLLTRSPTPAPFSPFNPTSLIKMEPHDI
# HSF1, sequence (Q00613 whole entry): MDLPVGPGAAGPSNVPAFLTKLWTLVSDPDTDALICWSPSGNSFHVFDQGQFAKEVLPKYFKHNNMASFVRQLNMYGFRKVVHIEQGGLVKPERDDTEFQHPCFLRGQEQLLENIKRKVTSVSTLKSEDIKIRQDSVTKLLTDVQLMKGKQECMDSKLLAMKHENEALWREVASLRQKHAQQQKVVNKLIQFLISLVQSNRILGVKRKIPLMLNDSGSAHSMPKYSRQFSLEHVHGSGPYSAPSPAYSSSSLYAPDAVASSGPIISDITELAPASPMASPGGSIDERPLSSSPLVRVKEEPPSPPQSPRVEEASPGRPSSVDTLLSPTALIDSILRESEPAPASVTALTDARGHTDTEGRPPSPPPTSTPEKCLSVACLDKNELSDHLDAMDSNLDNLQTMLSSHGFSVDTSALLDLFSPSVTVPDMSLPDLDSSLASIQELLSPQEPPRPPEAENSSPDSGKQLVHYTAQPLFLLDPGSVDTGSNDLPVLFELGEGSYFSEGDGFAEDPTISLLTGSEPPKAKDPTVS
# SPIB, sequence (Q01892 whole entry): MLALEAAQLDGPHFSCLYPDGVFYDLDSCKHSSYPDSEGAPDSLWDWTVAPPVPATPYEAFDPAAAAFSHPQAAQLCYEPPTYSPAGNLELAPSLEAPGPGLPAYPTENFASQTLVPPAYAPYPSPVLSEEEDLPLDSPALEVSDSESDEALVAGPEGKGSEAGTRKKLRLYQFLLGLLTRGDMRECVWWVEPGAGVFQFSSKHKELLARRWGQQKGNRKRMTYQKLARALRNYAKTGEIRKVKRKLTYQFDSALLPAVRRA
# ETV1, sequence (P50549 whole entry): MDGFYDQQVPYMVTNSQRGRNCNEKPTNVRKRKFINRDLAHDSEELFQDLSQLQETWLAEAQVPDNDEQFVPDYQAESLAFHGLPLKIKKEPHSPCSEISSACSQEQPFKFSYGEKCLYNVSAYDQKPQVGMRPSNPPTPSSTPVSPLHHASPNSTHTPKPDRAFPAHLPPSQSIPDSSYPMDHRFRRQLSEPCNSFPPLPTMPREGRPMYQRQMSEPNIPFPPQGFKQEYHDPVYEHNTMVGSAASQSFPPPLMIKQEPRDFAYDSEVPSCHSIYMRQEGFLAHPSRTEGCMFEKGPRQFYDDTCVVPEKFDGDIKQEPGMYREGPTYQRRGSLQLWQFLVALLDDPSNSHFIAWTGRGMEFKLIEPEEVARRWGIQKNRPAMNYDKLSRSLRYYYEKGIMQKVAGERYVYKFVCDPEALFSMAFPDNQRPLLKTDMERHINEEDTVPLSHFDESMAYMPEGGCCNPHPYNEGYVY
# ELF1, sequence (P32519 whole entry): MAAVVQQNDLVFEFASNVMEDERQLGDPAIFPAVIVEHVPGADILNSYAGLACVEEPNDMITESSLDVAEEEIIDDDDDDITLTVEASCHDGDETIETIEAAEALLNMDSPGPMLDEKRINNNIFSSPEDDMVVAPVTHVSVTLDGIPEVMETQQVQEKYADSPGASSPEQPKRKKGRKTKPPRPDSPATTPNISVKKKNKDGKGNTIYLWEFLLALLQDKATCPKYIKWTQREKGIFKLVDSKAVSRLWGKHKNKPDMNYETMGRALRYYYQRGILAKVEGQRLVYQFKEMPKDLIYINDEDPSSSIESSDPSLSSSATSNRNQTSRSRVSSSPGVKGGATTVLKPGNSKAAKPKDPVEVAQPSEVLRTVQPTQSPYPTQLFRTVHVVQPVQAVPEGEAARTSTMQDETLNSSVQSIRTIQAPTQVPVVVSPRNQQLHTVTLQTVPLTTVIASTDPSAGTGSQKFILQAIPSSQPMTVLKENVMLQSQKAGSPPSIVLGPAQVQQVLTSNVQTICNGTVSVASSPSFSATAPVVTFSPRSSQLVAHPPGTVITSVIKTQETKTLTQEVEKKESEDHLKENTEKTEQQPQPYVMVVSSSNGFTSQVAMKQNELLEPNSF
# ETV5, sequence (P41161 whole entry): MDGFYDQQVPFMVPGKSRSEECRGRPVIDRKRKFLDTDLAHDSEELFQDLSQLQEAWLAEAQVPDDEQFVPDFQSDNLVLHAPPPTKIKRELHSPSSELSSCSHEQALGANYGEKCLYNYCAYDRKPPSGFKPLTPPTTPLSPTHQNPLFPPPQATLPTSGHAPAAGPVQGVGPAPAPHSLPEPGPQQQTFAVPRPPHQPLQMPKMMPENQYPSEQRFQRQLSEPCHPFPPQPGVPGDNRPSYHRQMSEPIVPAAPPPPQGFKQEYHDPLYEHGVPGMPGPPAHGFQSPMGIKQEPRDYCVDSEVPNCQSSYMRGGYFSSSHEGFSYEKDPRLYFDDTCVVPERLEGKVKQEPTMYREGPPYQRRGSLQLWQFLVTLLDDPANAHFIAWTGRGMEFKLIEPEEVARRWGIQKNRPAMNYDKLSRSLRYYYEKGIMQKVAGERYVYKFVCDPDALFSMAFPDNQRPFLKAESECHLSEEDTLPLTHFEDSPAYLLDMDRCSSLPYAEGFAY
# CRX, sequence (O43186 whole entry): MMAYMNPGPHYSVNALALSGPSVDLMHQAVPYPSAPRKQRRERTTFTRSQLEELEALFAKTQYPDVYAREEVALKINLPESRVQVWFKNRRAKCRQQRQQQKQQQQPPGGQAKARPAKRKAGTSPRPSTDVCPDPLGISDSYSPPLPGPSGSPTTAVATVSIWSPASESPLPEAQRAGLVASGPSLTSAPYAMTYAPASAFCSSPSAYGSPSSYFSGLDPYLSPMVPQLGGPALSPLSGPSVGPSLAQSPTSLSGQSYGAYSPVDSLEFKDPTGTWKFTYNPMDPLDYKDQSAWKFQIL
sequence,measurement,setting,value
ATGACC,binding signal,FLI1,"1.54 fold enrichment (6-mer frequency, TF over GST control)"
same,binding signal,ELK1,"1.58 fold enrichment (6-mer frequency, TF over GST control)"
same,binding signal,GABPA,"1.78 fold enrichment (6-mer frequency, TF over GST control)"
same,binding signal,ERG,"1.52 fold enrichment (6-mer frequency, TF over GST control)"
same,binding signal,ELF1,"1.6 fold enrichment (6-mer frequency, TF over GST control)"
same,binding signal,EHF,"1.61 fold enrichment (6-mer frequency, TF over GST control)"
same,binding signal,SPI1,"1.6 fold enrichment (6-mer frequency, TF over GST control)"
same,binding signal,SPIB,"1.45 fold enrichment (6-mer frequency, TF over GST control)"
same,binding signal,ELK3,"1.65 fold enrichment (6-mer frequency, TF over GST control)"
same,binding signal,FEV,"1.63 fold enrichment (6-mer frequency, TF over GST control)"
same,binding signal,ETV5,"1.54 fold enrichment (6-mer frequency, TF over GST control)"
same,binding signal,HSF1,"1.42 fold enrichment (6-mer frequency, TF over GST control)"
same,binding signal,SPIC,"1.38 fold enrichment (6-mer frequency, TF over GST control)"
same,binding signal,ELF4,"1.66 fold enrichment (6-mer frequency, TF over GST control)"
same,binding signal,ELK4,"1.54 fold enrichment (6-mer frequency, TF over GST control)"
same,binding signal,ETV2,"1.76 fold enrichment (6-mer frequency, TF over GST control)"
same,binding signal,ELF3,"1.63 fold enrichment (6-mer frequency, TF over GST control)"
same,binding signal,CRX,"1.31 fold enrichment (6-mer frequency, TF over GST control)"
same,binding signal,ETV1,"1.62 fold enrichment (6-mer frequency, TF over GST control)"
